# FBPA Giardia inh – inhibitors of Giardia lamblia fructose-1,6-bisphosphate aldolase | A8B2U2 | purified Giardia FBPA | Potency, µM (highest dose often 59.6 µM), hits mostly inhibitors | 290,000 compounds, 0.71% hits | AID 2451; also: nearly all actives have a fitted effect of over 55% in size
#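 Giardia FBPA (40 nM reagent) was preincubated 10 min at RT with compound (up to 57.5 uM final), then substrate plus GAPDH/TPI/NAD/arsenate coupling system with diaphorase/resazurin was added; resorufin fluorescence (525/598 nm) was read after 20 min.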
# Shiga inhibitor – Shiga toxin inhibition. 290,000 compounds, 9.2% hits. inhibition, % at 38.7 µM. Vero cells, Shiga toxin protein synthesis inhibition reporter; in the data active = inhibition mostly above about 28%, no sharp cut-off; inactive = mostly below about 43%
# LmPK inh – LmPK (Leishmania mexicana) enzyme inhibition. Potency, µM (doses to about 57.5 µM), hits mostly inhibitors. AID 1721. purified LmPK, Kinase-Glo ATP luminescence, 1 h. 290,000 compounds, 0.37% hits. Q27686
# Target sequence (Q27686 whole entry, looked up): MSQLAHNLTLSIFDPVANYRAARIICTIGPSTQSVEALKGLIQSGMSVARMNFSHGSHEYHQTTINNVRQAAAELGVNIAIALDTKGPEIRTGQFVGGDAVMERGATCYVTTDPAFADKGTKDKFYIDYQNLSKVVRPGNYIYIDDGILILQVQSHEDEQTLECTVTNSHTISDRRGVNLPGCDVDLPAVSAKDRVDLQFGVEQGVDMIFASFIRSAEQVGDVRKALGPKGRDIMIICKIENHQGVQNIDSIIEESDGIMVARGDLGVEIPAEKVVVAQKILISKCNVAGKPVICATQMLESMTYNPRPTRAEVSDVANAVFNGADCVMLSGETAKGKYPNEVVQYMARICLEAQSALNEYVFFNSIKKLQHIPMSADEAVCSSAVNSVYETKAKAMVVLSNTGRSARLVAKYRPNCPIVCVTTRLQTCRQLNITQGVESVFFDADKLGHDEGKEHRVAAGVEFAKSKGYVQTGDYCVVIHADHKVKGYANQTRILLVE
#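 In 50 mM imidazole pH 7.2 with 7 mM MgCl2, LmPK (0.1 nM) turned over PEP (0.5 mM) and ADP (0.1 mM) for 1 h at room temperature. Luciferase read-out of ATP.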
# CHX counter – counter-screen hit for Shiga toxin inhibitors, cycloheximide | cell reporter, cycloheximide protein synthesis inhibition counterscreen | max response, % | 300,000 compounds, 12% hits; in the data active = max response mostly above about 13%, no sharp cut-off; inactive = mostly below about 14%; also: read at 38.3 µM for the half of the compounds with a filed dose
# Tb PYK inh – inhibitors of Trypanosoma brucei pyruvate kinase | Potency, µM (highest dose often 76.8 µM), most hits filed as inhibitors | TbPYK enzyme, Kinase-Glo Plus ATP luminescence, 45 min | Q57TT1 | 410,000 compounds, 0.12% hits; also: nearly all actives have a fitted effect of over 50% in size
#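 Luminescence from Kinase-Glo Plus, added after a 45-minute room-temperature reaction, served as the end-point read-out. The enzyme and substrate were preincubated with compound before ADP (130 uM final) initiated turnover. Concentration-effect curves came from normalized qHTS data.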
# Sm TGR block – blocks Schistosoma mansoni thioredoxin glutathione reductase; Q962Y6; purified TGR, DTNB reduction, TNB absorbance 405 nm; Potency, µM (top dose mostly 114 µM), most hits filed as inhibitors; 360,000 compounds, 3% hits; AID 485364; also: nearly all actives have a fitted effect of over 60% in size
#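 Kinetic colorimetric format: TGR-catalysed, NADPH-driven DTNB reduction monitored via TNB absorbance. Enzyme dispensed at 20 nM; compound exposure 15 min at room temperature before reaction start.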
# A number is an active result; . = inactive; ? = inconclusive; / = no result shown; ! = a repeat was not active. The entries come from a sample that favours hits as a whole. Unless noted, calls follow the shape of the dose curve; as a rule, active = well fitted curve in the direction sought with a large enough effect; inconclusive = small, poorly fitted or top-dose-only effect, or another doubt; inactive = no such curve, though single readings can be large; an effect the other way counts as inactive or inconclusive.
SMILES,FBPA Giardia inh,Shiga inhibitor,LmPK inh,CHX counter,Tb PYK inh,Sm TGR block
CS(=O)(=O)c1ccccc1-c1nc(-c2ccc([N+](=O)[O-])cc2)no1,.,.,.,.,.,.
O=C(NC1CCCC1)c1ccc2c(c1)N(Cc1ccc(C(F)(F)F)cc1)C(=O)c1ccccc1S2,/,/,/,/,.,.
CCCCOc1ccc(-c2nnn(CC(=O)NCCc3c[nH]c4ccccc34)n2)cc1,.,.,.,15,.,.
Cc1ccc(NC(=O)CSCC(=O)N2CCN(C(=O)c3ccco3)CC2)cc1,/,/,/,/,.,.
CCOC(=O)C1(CCOc2ccccc2)CCN(Cc2cc(OC)c(O)c(OC)c2)CC1,?,.,.,.,.,40µM
COc1ccc(C(=O)NCCn2cc(SCC(=O)Nc3ccc(F)cc3)c3ccccc32)cc1,/,/,/,/,.,.
Cc1ccc(OCC(=O)Nc2ccc3nc(SCC(=O)Nc4ccc(C)cc4C)sc3c2)cc1,/,/,/,/,.,.
Cc1cc(NC(=O)c2cc3cccc([N+](=O)[O-])c3[nH]2)ccc1F,.,86,.,56,.,.
COc1ccc(-c2noc(-c3nnn(-c4cc(C)ccc4C)c3N)n2)cc1,/,/,/,/,.,.
C[C@H](Cc1ccccc1)Nc1ncnc2c1ncn2[C@@H]1O[C@H](CO)[C@H](O)[C@H]1O,.,/,/,/,/,/
CCCCN1CC(COCc2ccccc2)Oc2ccccc2S1(=O)=O (centres undefined),/,/,/,/,.,/
COc1ccc(-n2c(=O)c3sc4ccccc4c3n(C)c2=O)cc1,/,/,/,/,.,.
COc1ccc(/C=N/N2C(=O)c3ccccc3C2=O)cc1,.,33.4,.,.,.,.
CN(C(=O)CSc1nnc(COc2ccccc2)o1)c1ccccc1,/,/,/,/,.,.
COc1ccc(OC)c(-c2csc(N(Cc3ccco3)C(=O)c3cccs3)n2)c1,.,.,.,.,.,.
O=C(NCCc1ccc([N+](=O)[O-])cc1)c1ccccc1,.,61.1,.,28.5,.,.
Cc1nc2c(-c3ccccc3)c(C)nn2c(C)c1CCC(=O)NCc1ccc(F)cc1,/,/,/,/,.,.
Clc1ccc(CSc2ccc(-c3ccco3)nn2)cc1,.,125.6,.,23.4,.,28.2µM
O=C(CN1CCCC1)Nc1ccc2c(c1)CCC2,?,34.8,.,23.5,.,.
C/C(Cl)=C/Cc1c(C)[nH]c2ccc(C)cc2c1=O,.,.,.,27,.,.
CCCn1c(=O)c(C#N)cn(C2CC2)c1=O,.,.,.,.,.,.
COc1cc(C2NC(=O)N(C)C3=C2C(=O)N(c2ccccc2)C3)ccc1O (centres undefined),/,/,/,/,.,?
COc1cc(OC)c(C(=O)OCC(=O)N2CCOCC2)cc1OC,.,.,.,.,.,.
COc1ccccc1CNC(=O)c1cc(-c2ccccc2)nn1CC1CC(c2cccnc2)=NO1 (centres undefined),/,/,/,/,.,/
COc1ccc(OC)c(NC(=O)CSc2cn(CC(=O)N3CCCCCC3)c3ccccc23)c1,/,/,/,/,.,.
SMILES,FBPA Giardia inh,Shiga inhibitor,LmPK inh,CHX counter,Tb PYK inh,Sm TGR block
COC(=O)Nc1ccc2c(c1)ncn2C1CCCCC1,.,31,.,23,/,.
CC(C)CN1CCC(=O)N(CCSc2ccc(Br)cc2)CC1,.,52.9!,.,.,.,.
Cc1csc(CNC(=O)CC2C(=O)NCCN2Cc2ccc(F)cc2Cl)n1 (centres undefined),/,.,.,.,.,.
O=C(c1csnn1)N1CCC2(CC1)CCN(C(c1ccccc1)c1ccccc1)CC2,.,/,/,/,.,/
Cc1cc(=O)oc2cc(O[C@@H]3O[C@H](C(=O)O)[C@@H](O)[C@H](O)[C@H]3O)ccc12,.,/,/,/,/,/
CN(CC(=O)Nc1cccc(F)c1)C(=O)c1ccc(-c2ccc(Cl)cc2)o1,/,71.5,.,23.2,.,?
N/C(=N\OC(=O)CCCc1ccccc1)c1ccccn1,.,54,?,35,.,.
CCN(CC)CCOC(=O)c1ccc(NC(=O)/C=C/c2cccs2)cc1,.,118,.,75,.,.
COc1ccc(-n2c(COc3cccc(C)c3)nnc2SCC(=O)NCc2ccco2)cc1,.,35.3,.,29.7,.,.
COc1cccc(N2CCN(CC(=O)Nc3ccccc3C(=O)NCCc3ccccc3)CC2)c1,/,/,/,/,.,.
COc1cccc(Nc2nnc(SCC3CCCCO3)s2)c1 (centres undefined),.,53,.,53,.,.

# Compound activity (PubChem BioAssay)
